Laboratory results taken from PubChem BioAssay (EPA / NIEHS).
Activity calls are given as the source filed them. How the source made its calls: active means hit-call score of the fitted dose curve at least 0.9, where 1 is the maximum; inactive means score below 0.9.

Key:
[1] = read-out: Thrombomodulin, THBD (gene 7056); assay: BSK_CASM3C_Thrombomodulin: BioMAP Diversity Plus: CASM3C Assay for Thrombomodulin Biomarker Activity (AID 2283051); details: primary human coronary artery smooth muscle cells; actives raise or lower the signal;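 further: thrombomodulin protein level measured by ELISA 24 h after dosing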
[2] = read-out: Tissue Factor, F3 (gene 2152); assay: BSK_CASM3C_TissueFactor: BioMAP Diversity Plus: CASM3C Assay for Tissue Factor Biomarker Activity (AID 2283052); details: primary human coronary artery smooth muscle cells; actives raise or lower the signal;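 further: cell surface tissue factor protein level read by ELISA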
[3] = read-out: Interferon-gamma inducible Protein 10 (IP10), CXCL10 (gene 3627); assay: BSK_hDFCGF_IP10: BioMAP Diversity Plus: hDFCGF Assay for Interferon-gamma inducible Protein 10 (IP10) Biomarker Activity (AID 2283053); details: primary human foreskin fibroblasts; actives raise or lower the signal
Method in brief: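 Human foreskin fibroblast primary cells (hDFCGF system) were dosed with chemical and assayed at 24 h; IP-10 measured by ELISA. Activity fitted bidirectionally relative to DMSO negative control as baseline.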

[4] = read-out: Urokinase-type plasminogen activator receptor (uPAR), PLAUR (gene 5329); assay: BSK_CASM3C_uPAR: BioMAP Diversity Plus: CASM3C Assay for Urokinase-type plasminogen activator receptor (uPAR) Biomarker Activity (AID 2283054); details: primary human coronary artery smooth muscle cells; actives raise or lower the signal;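 further: cell-surface uPAR protein level quantified by ELISA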
[5] = read-out: Vascular cell adhesion molecule 1 (VCAM1), VCAM1 (gene 7412); assay: BSK_CASM3C_VCAM1: BioMAP Diversity Plus: CASM3C Assay for Vascular cell adhesion molecule 1 (VCAM1) Biomarker Activity (AID 2283055); details: primary human coronary artery smooth muscle cells; actives raise or lower the signal;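 further: VCAM-1 protein level quantified by ELISA on the cells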
[6] = read-out: Epidermal growth factor receptor (EGFR), EGFR (gene 1956); assay: BSK_hDFCGF_EGFR: BioMAP Diversity Plus: hDFCGF Assay for Epidermal growth factor receptor (EGFR) Biomarker Activity (AID 2283057); details: primary human foreskin fibroblasts; actives raise or lower the signal
Method in brief: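 Primary human foreskin fibroblasts were exposed to compound for 24 h, after which cell-surface EGFR was quantified by ELISA. Activity was fitted bidirectionally against the DMSO negative control as baseline.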

[7] = read-out: Interleukin-8 (IL8), CXCL8 (gene 3576); assay: BSK_hDFCGF_IL8: BioMAP Diversity Plus: hDFCGF Assay for Interleukin-8 (IL8) Biomarker Activity (AID 2283058); details: primary human foreskin fibroblasts; actives raise or lower the signal
Method in brief: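 Cells used are human skin primary fibroblasts. Chemical is added, cultures run 24 h, then IL-8 is quantified by ELISA, and gain or loss versus DMSO control is fitted in both directions.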

[8] = BSK_hDFCGF_Proliferation: Cell Proliferation Assessment in the BioMAP Diversity Plus: hDFCGF Assay (AID 2283059); details: primary human foreskin fibroblasts;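 further: curves fitted for both rise and fall of signal versus DMSO baseline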
Method in brief: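 Primary human foreskin fibroblasts, sub-confluent; […]; 10% TCA fix, 0.1% SRB stain, A560 total protein. Gain/loss fitted bidirectionally vs DMSO control.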

[9] = read-out: Macrophage colony-stimulating factor (MCSF), CSF1 (gene 1435); assay: BSK_hDFCGF_MCSF: BioMAP Diversity Plus: hDFCGF Assay for Macrophage colony-stimulating factor (MCSF) Biomarker Activity (AID 2283060); details: primary human foreskin fibroblasts; actives raise or lower the signal
Method in brief: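 Primary human foreskin fibroblasts dosed with chemical; 24 h later, M-CSF quantified by ELISA; curves fitted in both directions vs DMSO negative control.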

[10] = BSK_hDFCGF_SRB: Viability Assessment in the BioMAP Diversity Plus: hDFCGF Assay (AID 2283061); details: primary human foreskin fibroblasts;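 further: cells exposed to compound for 24 h before the read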
Method in brief: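 Readout is SRB absorbance at 560 nm, reflecting total protein in parallel cultures of human foreskin fibroblasts harvested 24 h after chemical dosing. Activity was fitted bidirectionally relative to DMSO.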

[11] = read-out: TIMP metallopeptidase inhibitor 1 (TIMP1), TIMP1 (gene 7076); assay: BSK_hDFCGF_TIMP1: BioMAP Diversity Plus: hDFCGF Assay for TIMP metallopeptidase inhibitor 1 (TIMP1) Biomarker Activity (AID 2283062); details: primary human foreskin fibroblasts; actives raise or lower the signal
Method in brief: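 Human skin fibroblasts (primary), hDFCGF system; compound exposure 24 h; TIMP-1 by ELISA; bidirectional fit vs DMSO negative control; overt cytotoxicity by SRB in parallel wells.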

[12] = read-out: Monokine induced gamma interferon (MIG), CXCL9 (gene 4283); assay: BSK_hDFCGF_MIG: BioMAP Diversity Plus: hDFCGF Assay for Monokine induced gamma interferon (MIG) Biomarker Activity (AID 2283063); details: primary human foreskin fibroblasts; actives raise or lower the signal
Method in brief: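 Chemicals were added to primary human foreskin fibroblast cultures, which were sampled 24 h later. MIG levels were then quantified by ELISA and responses fitted in both directions relative to DMSO.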

[13] = read-out: Matrix Metallopeptidase 1 (MMP1), MMP1 (gene 4312); assay: BSK_hDFCGF_MMP1: BioMAP Diversity Plus: hDFCGF Assay for Matrix Metallopeptidase 1 (MMP1) Biomarker Activity (AID 2283064); details: primary human foreskin fibroblasts; actives raise or lower the signal
Method in brief: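 Primary human foreskin fibroblasts in the hDFCGF system were dosed with test chemical, and MMP1 was measured by ELISA 24 h later. Values come from bidirectional curve fitting against the DMSO baseline.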

[14] = read-out: Vascular cell adhesion molecule 1 (VCAM1), VCAM1 (gene 7412); assay: BSK_hDFCGF_VCAM1: BioMAP Diversity Plus: hDFCGF Assay for Vascular cell adhesion molecule 1 (VCAM1) Biomarker Activity (AID 2283065); details: primary human foreskin fibroblasts; actives raise or lower the signal;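 on AC50: VCAM-1 protein level quantified by ELISA after 24 h chemical exposure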
Method in brief: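 Human foreskin fibroblast primary cells, chemical exposure 24 h; VCAM-1 by ELISA; bidirectional fit, DMSO = negative control/baseline.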

[15] = read-out: Intercellular Adhesion Molecule 1 (ICAM1), ICAM1 (gene 3383); assay: BSK_KF3CT_ICAM1: BioMAP Diversity Plus: KF3CT Assay for Intercellular Adhesion Molecule 1 (ICAM1) Biomarker Activity (AID 2283067); details: primary human keratinocytes with fibroblasts; actives raise or lower the signal
Method in brief: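 ICAM-1 levels are measured by ELISA 24 h after dosing a primary human co-culture of keratinocytes and foreskin fibroblasts. Activity in either direction is fitted relative to DMSO vehicle.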

[16] = read-out: Interferon-gamma inducible Protein 10 (IP10), CXCL10 (gene 3627); assay: BSK_KF3CT_IP10: BioMAP Diversity Plus: KF3CT Assay for Interferon-gamma inducible Protein 10 (IP10) Biomarker Activity (AID 2283068); details: primary human keratinocytes with fibroblasts; actives raise or lower the signal
Method in brief: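 In a primary skin co-culture of keratinocytes and fibroblasts, IP-10 is quantified by ELISA at 24 h after dosing. SRB staining of parallel wells monitors overt toxicity. Curves are fitted both directions against DMSO.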

[17] = BSK_KF3CT_SRB: Viability Assessment in the BioMAP Diversity Plus: KF3CT Assay (AID 2283069); details: primary human keratinocytes with fibroblasts;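 further: total protein by sulforhodamine B staining as a cytotoxicity measure; read 24 h after compound addition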
Method in brief: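 Human primary keratinocyte plus foreskin fibroblast co-culture exposed to chemicals for 24 h. Total protein measured by 0.1% sulforhodamine B staining after 10% TCA fixation, read at 560 nm; bidirectional fitting versus DMSO baseline.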

[18] = read-out: Interleukin-1 alpha (IL1a), IL1A (gene 3552); assay: BSK_KF3CT_IL1a: BioMAP Diversity Plus: KF3CT Assay for Interleukin-1 alpha (IL1a) Biomarker Activity (AID 2283070); details: primary human keratinocytes with fibroblasts; actives raise or lower the signal
Method in brief: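 Human keratinocyte plus foreskin fibroblast primary co-culture, sampled 24 h after chemical dosing. IL-1a measured by ELISA; responses fitted bidirectionally against DMSO baseline (negative control), so gain or loss of signal both count.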

[19] = read-out: Plasminogen activator inhibitor-1 (PAI1), SERPINE1 (gene 5054); assay: BSK_hDFCGF_PAI1: BioMAP Diversity Plus: hDFCGF Assay for Plasminogen activator inhibitor-1 (PAI1) Biomarker Activity (AID 2283066); details: primary human foreskin fibroblasts; actives raise or lower the signal
Method in brief: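 Human foreskin fibroblasts in the hDFCGF system were dosed with compound for 24 h; PAI-1 was quantified by ELISA. Bidirectional curve fitting used DMSO as negative control and baseline.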

[20] = read-out: Collagen III, COL3A1 (gene 1281); assay: BSK_hDFCGF_CollagenIII: BioMAP Diversity Plus: hDFCGF Assay for Collagen III Biomarker Activity (AID 2283056); details: primary human foreskin fibroblasts; actives raise or lower the signal
Method in brief: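 ELISA read-out of collagen III from human skin fibroblast cultures sampled 24 h post-dosing. Values were derived by bidirectional fitting relative to the DMSO vehicle control.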

## NC(=O)c1nc(-c2cccc(-c3cc(F)ccc3OCC(F)(F)C(F)(F)F)c2)n[nH]1
[1]
  outcome: inactive
[2]
  outcome: inactive
[3]
  AC50: 35 µM (active)
[4]
  AC50: 32 µM (active)
[5]
  outcome: inactive
[6]
  outcome: inactive
[7]
  AC50: 39.3 µM (active)
[8]
  AC50: 31.1 µM (active)
[9]
  AC50: 44 µM (active)
[10]
  AC50: 36.4 µM (active)
[11]
  AC50: 35.5 µM (active)
[12]
  AC50: 35 µM (active)
[13]
  AC50: 39.5 µM (active)
[14]
  AC50: 35.1 µM (active)
[15]
  AC50: 35.2 µM (active)
[16]
  AC50: 39.3 µM (active)
[17]
  AC50: 37 µM (active)
[18]
  AC50: 41.2 µM (active)

## C[C@]12CC[C@@H]3c4ccc(O)cc4CC[C@H]3[C@@H]1CCC2=O
[1]
  outcome: inactive
[2]
  outcome: inactive
[3]
  outcome: inactive
[4]
  outcome: inactive
[5]
  outcome: inactive
[6]
  outcome: inactive
[7]
  outcome: inactive
[8]
  AC50: 17.6 µM (active)
[9]
  outcome: inactive
[10]
  outcome: inactive
[11]
  outcome: inactive
[12]
  outcome: inactive
[13]
  outcome: inactive
[14]
  outcome: inactive
[19]
  outcome: inactive
[15]
  outcome: inactive
[16]
  outcome: inactive
[17]
  outcome: inactive
[18]
  outcome: inactive

## CCCCCc1ccc(N)cc1
[1]
  outcome: inactive
[2]
  outcome: inactive
[3]
  AC50: 20 µM (active)
[4]
  outcome: inactive
[5]
  outcome: inactive
[6]
  AC50: 0.0546 µM (active)
[7]
  outcome: inactive
[8]
  AC50: 9.38 µM (active)
[9]
  outcome: inactive
[10]
  outcome: inactive
[11]
  outcome: inactive
[12]
  outcome: inactive
[13]
  outcome: inactive
[14]
  outcome: inactive
[15]
  outcome: inactive
[16]
  AC50: 22 µM (active)
[17]
  AC50: 24.4 µM (active)
[18]
  outcome: inactive

## Cc1ncc(CO)c(CO)c1O
[1]
  outcome: inactive
[2]
  outcome: inactive
[3]
  outcome: inactive
[4]
  outcome: inactive
[5]
  outcome: inactive
[6]
  outcome: inactive
[7]
  outcome: inactive
[8]
  outcome: inactive
[9]
  outcome: inactive
[10]
  outcome: inactive
[11]
  outcome: inactive
[12]
  outcome: inactive
[13]
  outcome: inactive
[14]
  outcome: inactive
[15]
  outcome: inactive
[16]
  outcome: inactive
[17]
  outcome: inactive
[18]
  outcome: inactive

## CCCCCCCCOc1ccc(C(=O)c2ccccc2)c(O)c1
[1]
  outcome: inactive
[2]
  outcome: inactive
[3]
  outcome: inactive
[4]
  outcome: inactive
[5]
  outcome: inactive
[20]
  outcome: inactive
[6]
  outcome: inactive
[7]
  outcome: inactive
[8]
  AC50: 20 µM (active)
[9]
  outcome: inactive
[10]
  outcome: inactive
[11]
  outcome: inactive
[12]
  outcome: inactive
[13]
  outcome: inactive
[14]
  outcome: inactive
[19]
  outcome: inactive
[15]
  outcome: inactive
[16]
  outcome: inactive
[17]
  outcome: inactive
[18]
  outcome: inactive

## O=C(O)Cn1c(=O)n(Cc2ccc(Br)cc2F)c(=O)c2ccc(Cl)cc21
[1]
  outcome: inactive
[2]
  outcome: inactive
[4]
  outcome: inactive
[5]
  outcome: inactive
[20]
  outcome: inactive
[6]
  outcome: inactive
[7]
  outcome: inactive
[8]
  outcome: inactive
[9]
  outcome: inactive
[10]
  outcome: inactive
[11]
  outcome: inactive
[12]
  outcome: inactive
[13]
  outcome: inactive
[14]
  outcome: inactive
[19]
  outcome: inactive
[15]
  outcome: inactive
[16]
  outcome: inactive
[17]
  outcome: inactive
[18]
  outcome: inactive
